How the values were obtained:
Experiment in all cases: thermal shift delta Tm vs DMSO control; higher = stronger stabilization (binding)
Settings in all cases: 12.5 µM; protein concentration 2 µM
LOC_OS04G57630-cb004 = system: LOC_OS04G57630-cb004
Method in brief: (§1)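 Compounds dissolved in DMSO were added to purified rice kinase domain constructs, which had been expressed in E. coli, for differential scanning fluorimetry. Each well held 19.5 μl of 2 μM kinase in 100 mM potassium phosphate pH 7.5, 150 mM NaCl, 10% glycerol and 5 × SYPRO Orange. Fluorescence was followed from 25°C to 95°C at a rate of 0.05°C/s. Shifts in Boltzmann-fitted melting temperature are triplicate means relative to DMSO-only protein.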

LOC_OS05G07850-cb002 = system: LOC_OS05G07850-cb002
Method in brief: as §1

LOC_OS05G16824-cb004 = system: LOC_OS05G16824-cb004
Method in brief: as §1

LOC_OS05G28520-cb001 = system: LOC_OS05G28520-cb001
Method in brief: as §1

LOC_OS05G30820-cb001 = system: LOC_OS05G30820-cb001
Method in brief: as §1

LOC_OS05G43570-cb004 = system: LOC_OS05G43570-cb004
Method in brief: as §1

LOC_OS06G16330-cb003 = system: LOC_OS06G16330-cb003
Method in brief: as §1

LOC_OS06G22820-cb001 = system: T1, LOC_OS06G22820-cb001
T1 sequence (whole entry): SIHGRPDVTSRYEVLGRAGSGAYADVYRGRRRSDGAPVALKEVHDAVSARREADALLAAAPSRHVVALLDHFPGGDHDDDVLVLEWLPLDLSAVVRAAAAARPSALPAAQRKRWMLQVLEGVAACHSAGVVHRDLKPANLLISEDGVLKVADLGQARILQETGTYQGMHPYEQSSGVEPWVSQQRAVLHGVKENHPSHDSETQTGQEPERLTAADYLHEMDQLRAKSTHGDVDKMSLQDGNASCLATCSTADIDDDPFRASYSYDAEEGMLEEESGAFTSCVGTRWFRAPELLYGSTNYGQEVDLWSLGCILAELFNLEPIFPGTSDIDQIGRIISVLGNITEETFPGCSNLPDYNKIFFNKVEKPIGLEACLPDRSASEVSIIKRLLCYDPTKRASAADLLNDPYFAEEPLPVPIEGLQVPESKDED
Method in brief: as §1

LOC_OS07G06570-cb004 = system: LOC_OS07G06570-cb004
Method in brief: as §1

LOC_OS07G07230-cb001 = system: LOC_OS07G07230-cb001
Method in brief: as §1

Sequence of LOC_OS06G16330-cb003 (as listed by the source): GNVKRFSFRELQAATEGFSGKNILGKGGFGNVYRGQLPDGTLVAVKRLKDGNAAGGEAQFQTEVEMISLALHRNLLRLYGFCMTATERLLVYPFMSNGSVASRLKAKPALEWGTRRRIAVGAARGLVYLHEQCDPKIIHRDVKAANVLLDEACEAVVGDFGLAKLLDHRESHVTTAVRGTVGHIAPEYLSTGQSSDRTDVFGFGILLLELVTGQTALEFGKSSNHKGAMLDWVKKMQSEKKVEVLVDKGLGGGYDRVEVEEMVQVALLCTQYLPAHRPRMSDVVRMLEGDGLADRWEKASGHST

Cn1cnc(N)c2ncnc1-2 [3-Methyladenine (3-MA)]
thermal shift delta Tm (LOC_OS04G57630-cb004): -0.01 °C
thermal shift delta Tm (LOC_OS05G07850-cb002): 0.75 °C
thermal shift delta Tm (LOC_OS05G16824-cb004): -3.2 °C
thermal shift delta Tm (LOC_OS05G28520-cb001): 0.15 °C
thermal shift delta Tm (LOC_OS05G30820-cb001): 0.64 °C
thermal shift delta Tm (LOC_OS05G43570-cb004): 0.46 °C
thermal shift delta Tm (LOC_OS06G16330-cb003): -0.06 °C
thermal shift delta Tm (LOC_OS06G22820-cb001): 0.64 °C
thermal shift delta Tm (LOC_OS07G06570-cb004): 0.43 °C
thermal shift delta Tm (LOC_OS07G07230-cb001): 0.03 °C

NC(=O)c1ccc2nc(-c3ccc(Oc4ccc(Cl)cc4)cc3)[nH]c2c1 [Chk2 Inhibitor II (BML-277)]
thermal shift delta Tm (LOC_OS04G57630-cb004): -0.02 °C
thermal shift delta Tm (LOC_OS05G07850-cb002): 3.29 °C
thermal shift delta Tm (LOC_OS05G16824-cb004): 2.79 °C
thermal shift delta Tm (LOC_OS05G28520-cb001): 0.29 °C
thermal shift delta Tm (LOC_OS05G30820-cb001): -0.18 °C
thermal shift delta Tm (LOC_OS05G43570-cb004): 0.06 °C
thermal shift delta Tm (LOC_OS06G16330-cb003): 0.28 °C
thermal shift delta Tm (LOC_OS06G22820-cb001): 0.74 °C
thermal shift delta Tm (LOC_OS07G06570-cb004): -0.16 °C
thermal shift delta Tm (LOC_OS07G07230-cb001): -0.75 °C

CC(C)(C)c1cc(NC(=O)Nc2ccc(-c3cn4c(n3)sc3cc(OCCN5CCOCC5)ccc34)cc2)no1 [Quizartinib (AC220)]
thermal shift delta Tm (LOC_OS04G57630-cb004): 0.97 °C
thermal shift delta Tm (LOC_OS05G07850-cb002): 1.54 °C
thermal shift delta Tm (LOC_OS05G16824-cb004): -1.62 °C
thermal shift delta Tm (LOC_OS05G28520-cb001): 0.28 °C
thermal shift delta Tm (LOC_OS05G30820-cb001): 0.82 °C
thermal shift delta Tm (LOC_OS05G43570-cb004): 0.27 °C
thermal shift delta Tm (LOC_OS06G16330-cb003): 0 °C
thermal shift delta Tm (LOC_OS06G22820-cb001): 0.73 °C
thermal shift delta Tm (LOC_OS07G06570-cb004): 1.04 °C
thermal shift delta Tm (LOC_OS07G07230-cb001): 0.45 °C

COCC(=O)NC/C=C/c1ccc2ncnc(Nc3ccc(Oc4ccc(C)nc4)c(C)c3)c2c1
thermal shift delta Tm (LOC_OS04G57630-cb004): 0.08 °C
thermal shift delta Tm (LOC_OS05G07850-cb002): 3.11 °C
thermal shift delta Tm (LOC_OS05G16824-cb004): -4.84 °C
thermal shift delta Tm (LOC_OS05G28520-cb001): -0.02 °C
thermal shift delta Tm (LOC_OS05G30820-cb001): 0.4 °C
thermal shift delta Tm (LOC_OS05G43570-cb004): 0.04 °C
thermal shift delta Tm (LOC_OS06G16330-cb003): 0.23 °C
thermal shift delta Tm (LOC_OS06G22820-cb001): 0.59 °C
thermal shift delta Tm (LOC_OS07G06570-cb004): 0.41 °C
thermal shift delta Tm (LOC_OS07G07230-cb001): 0.08 °C

COc1cc(OC)c(C=C2C(=O)Nc3ccccc32)c(OC)c1
thermal shift delta Tm (LOC_OS04G57630-cb004): 0.1 °C
thermal shift delta Tm (LOC_OS05G07850-cb002): 0.55 °C
thermal shift delta Tm (LOC_OS05G16824-cb004): -0.46 °C
thermal shift delta Tm (LOC_OS05G28520-cb001): 0.31 °C
thermal shift delta Tm (LOC_OS05G30820-cb001): 0.46 °C
thermal shift delta Tm (LOC_OS05G43570-cb004): -0.11 °C
thermal shift delta Tm (LOC_OS06G16330-cb003): -0.29 °C
thermal shift delta Tm (LOC_OS06G22820-cb001): 0.44 °C
thermal shift delta Tm (LOC_OS07G06570-cb004): 1.13 °C
thermal shift delta Tm (LOC_OS07G07230-cb001): 0.96 °C

CC(C)c1cnn2c(NCc3ccccc3-n3cccn3)nc(OC3CCCNC3)nc12 (stereo not given)
thermal shift delta Tm (LOC_OS04G57630-cb004): 0.19 °C
thermal shift delta Tm (LOC_OS05G07850-cb002): 0.48 °C
thermal shift delta Tm (LOC_OS05G16824-cb004): 1.46 °C
thermal shift delta Tm (LOC_OS05G28520-cb001): 0.66 °C
thermal shift delta Tm (LOC_OS05G30820-cb001): 0.31 °C
thermal shift delta Tm (LOC_OS05G43570-cb004): 0.57 °C
thermal shift delta Tm (LOC_OS06G16330-cb003): 0.17 °C
thermal shift delta Tm (LOC_OS06G22820-cb001): 1.22 °C
thermal shift delta Tm (LOC_OS07G06570-cb004): 0.4 °C
thermal shift delta Tm (LOC_OS07G07230-cb001): -0.33 °C

COc1cc(N2CCN(C)CC2)ccc1Nc1nccc(-c2cn(C)c3cnccc23)n1
thermal shift delta Tm (LOC_OS04G57630-cb004): 0.55 °C
thermal shift delta Tm (LOC_OS05G07850-cb002): 11.8 °C
thermal shift delta Tm (LOC_OS05G16824-cb004): -3.65 °C
thermal shift delta Tm (LOC_OS05G28520-cb001): 0.25 °C
thermal shift delta Tm (LOC_OS05G30820-cb001): 0.38 °C
thermal shift delta Tm (LOC_OS05G43570-cb004): 0.32 °C
thermal shift delta Tm (LOC_OS06G16330-cb003): 5.31 °C
thermal shift delta Tm (LOC_OS06G22820-cb001): 0.11 °C
thermal shift delta Tm (LOC_OS07G06570-cb004): 1.53 °C
thermal shift delta Tm (LOC_OS07G07230-cb001): 0.44 °C

CCCCNc1ncc(C(=O)NCc2ccc(-n3ccnc3)cc2)c(NC2CCC(O)CC2)n1 (stereo not given)
thermal shift delta Tm (LOC_OS04G57630-cb004): 3.08 °C
thermal shift delta Tm (LOC_OS05G07850-cb002): 11 °C
thermal shift delta Tm (LOC_OS05G16824-cb004): 8.45 °C
thermal shift delta Tm (LOC_OS05G28520-cb001): 0.43 °C
thermal shift delta Tm (LOC_OS05G30820-cb001): 1 °C
thermal shift delta Tm (LOC_OS05G43570-cb004): 0.57 °C
thermal shift delta Tm (LOC_OS06G16330-cb003): 11.2 °C
thermal shift delta Tm (LOC_OS06G22820-cb001): 0.49 °C
thermal shift delta Tm (LOC_OS07G06570-cb004): 1.44 °C
thermal shift delta Tm (LOC_OS07G07230-cb001): 0.57 °C

CS(=O)(=O)c1ccc(-c2cnc(N)c(C(=O)Nc3ccccc3)n2)cc1
thermal shift delta Tm (LOC_OS04G57630-cb004): 0.45 °C
thermal shift delta Tm (LOC_OS05G07850-cb002): 8.7 °C
thermal shift delta Tm (LOC_OS05G16824-cb004): -1.5 °C
thermal shift delta Tm (LOC_OS05G28520-cb001): 0.25 °C
thermal shift delta Tm (LOC_OS05G30820-cb001): 0.57 °C
thermal shift delta Tm (LOC_OS05G43570-cb004): 0.1 °C
thermal shift delta Tm (LOC_OS06G16330-cb003): 2.51 °C
thermal shift delta Tm (LOC_OS06G22820-cb001): 0.37 °C
thermal shift delta Tm (LOC_OS07G06570-cb004): 0.82 °C
thermal shift delta Tm (LOC_OS07G07230-cb001): 0.7 °C

CNC(=O)c1cccc(-c2ccc3c(N4CCOC[C@@H]4C)nc(N4CCOC[C@@H]4C)nc3n2)c1 [Vistusertib (AZD2014)]
thermal shift delta Tm (LOC_OS04G57630-cb004): -0.14 °C
thermal shift delta Tm (LOC_OS05G07850-cb002): 0.07 °C
thermal shift delta Tm (LOC_OS05G16824-cb004): -6.13 °C
thermal shift delta Tm (LOC_OS05G28520-cb001): -0.26 °C
thermal shift delta Tm (LOC_OS05G30820-cb001): 0.67 °C
thermal shift delta Tm (LOC_OS05G43570-cb004): 0.5 °C
thermal shift delta Tm (LOC_OS06G16330-cb003): 0.19 °C
thermal shift delta Tm (LOC_OS06G22820-cb001): 0.59 °C
thermal shift delta Tm (LOC_OS07G06570-cb004): 0.64 °C
thermal shift delta Tm (LOC_OS07G07230-cb001): 0.29 °C
